Screening data from PubChem.
Rows were chosen to be rich in hits. Some 1.7% of all compounds tested hit in one or more screens of this group.
HTR5A inv ag: HTR5A inverse agonists in luminescence cell assay, primary screen, counter-screen for OPRM1-OPRD1 heterodimer inverse agonist project, full-deck HTS; 5-hydroxytryptamine receptor 5A (Homo sapiens), P47898; HTR5A cell line, inverse agonism; inhibition, % at 9.3 µM; hit rate 0.083% among 340,000; AID 504634, 2011; in the data active means inhibition mostly above about 23%, no sharp cut-off; inactive means mostly below about 18%;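 further: 0% = cells with DMSO and 100% = no-cell wells with DMSO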
Target sequence (P47898 whole entry, looked up): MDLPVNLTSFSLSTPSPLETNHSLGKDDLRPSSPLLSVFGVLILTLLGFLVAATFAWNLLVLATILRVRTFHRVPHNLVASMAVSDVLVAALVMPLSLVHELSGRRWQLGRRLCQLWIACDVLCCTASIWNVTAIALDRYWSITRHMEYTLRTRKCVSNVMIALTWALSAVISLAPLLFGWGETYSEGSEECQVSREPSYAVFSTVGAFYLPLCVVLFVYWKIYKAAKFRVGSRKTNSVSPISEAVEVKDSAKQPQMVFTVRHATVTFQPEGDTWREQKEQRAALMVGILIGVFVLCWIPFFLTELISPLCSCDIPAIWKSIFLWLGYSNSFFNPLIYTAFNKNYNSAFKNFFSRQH
MOR-DOR ag: agonists of OPRM1-OPRD1 heterodimerization, primary screen, cell-based, luminescence; Mu-type opioid receptor (Homo sapiens) + Delta-type opioid receptor (Homo sapiens), …; cells; activation, % at 9.3 µM; hit rate 0.3% among 340,000; in the data active means activation above about 18%;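 further: 0% = vehicle-treated cells and 100% = reference agonist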
V-ATPase pH: regulators of yeast V-ATPase proton pumping, primary screen, pHLuorin cytosolic pH fluorescence. S. cerevisiae. response, % at 10 µM. hit rate 0.37% among 350,000; in the data active means response mostly above about 7.3%, no sharp cut-off; inactive means mostly below about 5.4%; further: actives read high
MIN6 prolif-1: inducers of MIN6 beta-cell proliferation, primary screen, ATP luminescence, uHTS; MIN6 cells proliferation, ATPlite luminescence, 48 h; cells starved in 0.2% serum; 100% = growth in 10% serum; proliferation, % at 10 µM; hit rate 0.29% among 330,000; AID 2380, 2010;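 active means compounds whose signal lies at least 3.5 SD above the mean of all wells on their plate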;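 further: 0% = DMSO-treated cells in low-serum medium and 100% = 10% serum control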
OPRM1-OPRD1 inv: inverse agonists of MOR-DOR heterodimerization, primary screen, cell-based, luminescence; AID 504357, 2011; inhibition, % at 9.3 µM; cell-based MOR-DOR heterodimer luminescence, inverse agonism; Mu-type opioid receptor (Homo sapiens) + Delta-type opioid receptor (Homo sapiens), …; hit rate 0.21% among 340,000; in the data active means inhibition above about 22%, passing the limit was not always enough;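 further: 0% = cells with DMSO and 100% = wells without cells with DMSO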
HTR5A ag ctr: HTR5A agonists in luminescence cell assay, primary screen, counter-screen for OPRM1-OPRD1 heterodimer agonist project, full-deck HTS; hit rate 0.61% among 340,000; 5-hydroxytryptamine receptor 5A (Homo sapiens), P47898; cell-based; activation, % at 9.3 µM; in the data active means activation mostly above about 9.5%, no sharp cut-off; inactive means mostly below about 7.6%;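 further: 0% = cells with vehicle only and 100% = reference agonist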
MIN6 prolif-2: inducers of beta-cell proliferation in MIN6, confirmation, MIN6 cells, mouse; 920 tested, under 10 active; ATPlite luminescence, 48 h; cells kept in 0.2% serum; scaled between 0.2% and 10% serum; AID 463095, 2010; shares compounds with MIN6 prolif-1; proliferation increase, % at 50 µM;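 active means proliferation increase above 40% at any of the four tested concentrations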
* = called active by the depositor; x = not tested or not shown.

SMILES | HTR5A inv ag | MOR-DOR ag | V-ATPase pH | MIN6 prolif-1 | OPRM1-OPRD1 inv | HTR5A ag ctr | MIN6 prolif-2
Cc1ccc(Cn2nnnc2CN2CCC(NC(=O)C(C)(C)C)CC2)cc1 | -3.3 | -0.8 | 3.9 | -5.8 | 4.3 | 1.2 | x
Cc1ccc(C)c(NC(=O)COC(=O)c2ccc3c(c2)OCCO3)c1 | -1.6 | -0.3 | 2.0 | -1.5 | 1.3 | -0.6 | x
CCC(C)N(C(=O)CSc1ncnc2sccc12)C1CCS(=O)(=O)C1 (stereo not drawn) | 7.3 | -2.3 | 1.3 | 14.1* | 9.1 | -2.9 | 4.3
COC(=O)C1CCN(C(=O)c2oc3c(Cl)cc(C)cc3c2C)CC1 | 5.2 | -3.6 | -1.5 | 11.5* | 18.7 | 3.8 | -6.5
Cc1ccccc1NS(=O)(=O)c1ccc(C(=O)NCC(c2ccco2)N(C)C)cc1 (stereo not drawn) | -3.3 | 1.8 | 0.8 | 11.5* | -9.8 | 1.3 | -3.4
CCOc1ccc(N(CC(=O)Nc2ccc(C)c(Cl)c2)S(C)(=O)=O)cc1 | -8.1 | 7.4 | 0.0 | -2.8 | -34.3 | 2.2 | x
COc1cc(CNC(=O)c2ccc3c(c2)S(=O)(=O)c2ccccc2C3=O)cc(OC)c1 | 0.8 | 2.0 | -0.2 | 14.6* | -11.4 | -0.3 | 3.2
Cc1ccc(NC(=O)Cn2ccc([N+](=O)[O-])n2)cc1C | -8.2 | -3.5 | -1.2 | -1.1 | 16.0 | 2.1 | x
CCCCCOC(=O)Cn1c(N2CCCCCC2)nc2c1c(=O)[nH]c(=O)n2C | -4.1 | -2.7 | 0.8 | 9.2* | 14.7 | 1.1 | -5.0
C=CCOc1c(Cl)cc(CNc2nccs2)cc1OC | -11.3 | -1.5 | -1.0 | -2.9 | 7.3 | 4.4 | x
COc1ccc(C(C(=O)NCc2ccccc2)N(C(=O)c2snc(C(N)=O)c2N)c2ccccc2OC)cc1OC (stereo not drawn) | 1.6 | -0.9 | -2.0 | 21.6* | 7.2 | 3.5 | -1.9
COc1cccc(CN2CC(C(=O)NCc3cnn(C)c3)CCC2=O)c1 (stereo not drawn) | 9.2 | -4.1 | -3.6 | -1.7 | 13.6 | -0.4 | x
O=S1(=O)c2cccc3cccc(c23)N1CCBr | 0.4 | 1.1 | -2.6 | 10.8 | -6.7 | 4.4 | x
CC1CCCCN1c1ncnc(N)c1[N+](=O)[O-] (stereo not drawn) | -5.0 | -0.5 | -1.6 | 8.8* | 2.0 | 1.9 | 11.7
CC(=O)C1C=CC(C)(C(=O)O)C2C=C(C)C(=O)C(C)(O)C12 (stereo not drawn) | -9.7 | -3.1 | 3.1 | x | 13.5 | 2.5 | x
O=C(NCc1cccs1)c1cccnc1Cl | 9.2 | -1.6 | -0.3 | 0.0* | 9.8 | 6.6 | 1.3
CCN(c1ccc(C)cc1C)S(=O)(=O)c1nnc(NC(=O)C(C)C)s1 | -3.9 | 7.8 | -0.4 | -5.1 | -44.9 | 1.0 | x
Cc1ccc(S(=O)(=O)N2Cc3ccccc3CC2C(=O)N(C)C)cc1 (stereo not drawn) | x | x | -0.1 | x | x | x | x
C(=N\N1CCN(Cc2ccccc2)CC1)/c1ccccc1 | 5.1 | -1.2 | 1.4 | -0.3 | 5.9 | 7.6 | x
Cc1ccc(OCC(=O)NC2CCSc3ccccc32)cc1 (stereo not drawn) | -14.1 | 4.4 | -2.4 | 4.7 | -28.1 | 5.1 | x
COc1ccc(NC(=O)CN(C)C(=O)CN2C(=O)NC3(CCCC3)C2=O)cc1 | -0.5 | -2.4 | -4.0 | 16.1* | 13.3 | 0.2 | -2.3
Cn1c(=O)c2cn(-c3ccccc3)cc2n(C)c1=O | -4.9 | 0.1 | -5.3 | 5.4* | -0.5 | -1.1 | 1.0
O=C(NCc1cccc(Cl)c1)c1ccc(CS(=O)Cc2ccc(Cl)cc2)o1 (stereo not drawn) | 15.0 | 0.1 | -0.6 | 0.1 | -0.3 | 5.0 | x
COc1ccc(/C=C/C2=CCN(Cc3ccc(OC)cc3)CC2)cc1 | x | x | 5.3 | -5.1 | x | x | x
CCOC(=O)C1C(=O)CC(C)(O)C(C(=O)OCC)C1c1ccc(N(CC)CC)cc1 (stereo not drawn) | 10.0 | -2.5 | 0.4 | 5.1* | 12.5 | 0.5 | -1.0
SMILES | HTR5A inv ag | MOR-DOR ag | V-ATPase pH | MIN6 prolif-1 | OPRM1-OPRD1 inv | HTR5A ag ctr | MIN6 prolif-2
COc1ccc(/C=N/NC(=O)CNC(=O)c2ccc3c(c2)OCCO3)c(C(=O)O)c1OC | -11.7 | -2.2 | -3.9 | -4.2 | 11.8 | 2.9 | x
Cc1coc2cc3oc(=O)cc(C)c3cc12 | 5.2 | -0.4 | -4.7 | 7.3* | 2.3 | 0.8 | 3.6
CCN(CC)Cc1c(C(=O)N/N=C/c2ccc(C)o2)nnn1-c1nonc1N | -3.8 | 2.3 | -3.9 | 0.0* | -18.9 | 0.0 | 3.7
Cc1cccc(-c2c3c(=O)n(C)c(=O)n(C)c3c3cccnn23)c1 | -2.2 | -0.4 | -2.6 | 9.0* | 2.2 | -0.2 | -2.4
CCCC(=O)Nc1nn(CC)c2nc3ccc(C)cc3cc12 | -16.7 | -2.5 | -0.8 | 9.5* | 11.6 | 4.7 | 0.8
CC1(C)CC2CC(C)(CN2C(=O)COC(=O)c2cccc([N+](=O)[O-])c2)C1 (stereo not drawn) | -1.4 | 5.2 | -3.2 | 7.4* | -22.9 | 0.4 | -1.4
Cc1ccc(NC(=O)CN(c2ccccc2F)S(C)(=O)=O)cc1 | -2.5 | -1.5 | -1.2 | 5.1* | 8.1 | -3.6 | 0.5
CCc1cc(C(=O)NNC(=O)CCN2CCN(c3ccccc3)CC2)sc1C | 11.5 | -1.6 | 2.0 | 12.9* | 8.5 | 3.1 | -3.4
COc1cc(Nc2nc3ccccc3n3nnnc23)cc(OC)c1OC | -17.0 | 0.2 | -7.3 | 10.3* | -1.4 | 5.8 | -6.4
CNC(=O)CC1C(=O)N(c2ccc(Cl)cc2)C(=S)N1NC(=O)c1cccc(F)c1 (stereo not drawn) | -12.6 | -2.9 | -2.0 | 9.8* | 13.6 | 3.2 | -6.4
CCOC(=O)c1c(C)[nH]c(C)c1C(=O)COC(=O)/C=C/c1ccccc1[N+](=O)[O-] | -1.4 | -3.6 | 1.2 | 9.1* | 14.5 | 0.6 | -4.8
Cc1ccc(CNc2ncnc(N)c2[N+](=O)[O-])cc1 | 16.6 | 1.6 | -1.9 | 7.8* | -7.2 | -6.5 | 8.5
COc1ccc(NC(=S)NCCc2c[nH]c3ccccc23)c(OC)c1 | -17.1 | 0.3 | 0.1 | -3.2 | -2.2 | 6.2 | x
C/C(=N\N)c1c(-c2ccccc2)c2cc(C)ccc2[nH]c1=O | -14.5 | 0.0 | 3.4 | 0.1 | -0.1 | 1.4 | x
COCCN1Cc2cccc(C(=O)NCc3ccccc3OC)c2C1=O | -19.6 | -1.5 | 0.2 | -0.2 | 7.9 | 5.5 | x
Cc1ccc(CNC(=O)C2CCCN(c3ncnc4c3nc3n4CCCCC3)C2)cc1 (stereo not drawn) | 8.1 | -3.0 | -1.1 | 14.1* | 15.5 | 0.0 | -5.3
Cc1cccc(/C=C/C(=O)c2ccc([N+](=O)[O-])o2)c1 | -25.9 | 7.7 | 6.0 | -6.9 | -41.5 | 1.6 | x
O=C1NC2(CCCCC2)C(=O)N1c1ccc(Cl)cc1 | -10.0 | -2.2 | -1.3 | 8.4* | 11.1 | 2.6 | 1.5
